High-throughput results as filed in PubChem BioAssay.
In the library only some 4.7% were active in any assay of this set; here they are far more common.
Calb FLC = C. albicans growth modulation with fluconazole | C. albicans CaCi-2 (fluconazole-resistant clinical isolate) + fluconazole, Alamar Blue growth, 48 h | growth inhibition, % (test concentration not listed) | actives 0.57% (n = 300,000) | AID 1979;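 active = growth inhibition above about 58% in most replicates, limit read from the data, passing the limit was not always enough; inconclusive = exactly half the replicates above a set limit; inactive = most replicates below a set limit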;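 also: all wells also contain fluconazole at 8 µg/ml as a sub-toxic cotreatment; 0% = median of DMSO wells and 100% = median of geldanamycin control wells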
PfHsp90 yeast 2 = inhibits growth of yeast expressing Plasmodium falciparum Hsp90 | inhibition, % at 9.4 µM | S. cerevisiae expressing PfHsp90, BacTiter-Glo ATP, 48 h; yeast lacking PDR1 and PDR3 efflux regulators | actives 0.32% (n = 310,000);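 active = every replicate shows inhibition above about 80%, whatever the replicate mean, limit read from the data; inconclusive = mean inhibition reaches the set limit but some replicate falls short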;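 also: 0% = DMSO neutral controls and 100% = 20 µM radicicol positive controls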
tim23-1 inh = tim23-1 yeast growth inhibition; actives 1.3% (n = 330,000); S. cerevisiae tim23-1 growth, BacTiter-Glo luminescence, 24 h; inhibition, % at 20 µM;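 active = growth inhibition of the mutant yeast at or above 50%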;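 also: temperature-sensitive mutant grown at 25 °C; plate controls were DMSO-treated mutant yeast for no effect and medium wells lacking yeast for full effect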
tim10-1 inh = growth inhibitors of tim10-1 mutant yeast. S. cerevisiae tim10-1 ts strain growth, BacTiter-Glo, 24 h. inhibition, % at 20 µM. actives 2.2% (n = 330,000). AID 463190;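 active = inhibition of at least 40%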;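 also: mutant grown at 25 °C; 0% = DMSO wells with yeast and 100% = wells holding no yeast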
TIM10 inh = growth inhibitors of TIM10 yeast strain; actives 1.4% (n = 330,000); AID 463195; S. cerevisiae TIM10 strain growth, BacTiter-Glo luminescence, 24 h; inhibition, % at 10 µM;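 active = inhibition of 40% or more at the single tested concentration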;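 also: wild-type TIM10 isogenic control strain grown at permissive 25 °C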
SKKanGAS inh = SKKanGAS growth inhibition; S. pyogenes SKKanGAS, kanamycin growth, BacTiter-Glo, 6 h; inhibition, % at 7.5 µM; actives 1.3% (n = 300,000);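 active = mean replicate score, as percent of positive control median, at least 50; inconclusive = mean below 50 but one replicate at or above 50; inactive = mean and every replicate below 50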;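 also: strain carries kanamycin resistance gene driven by streptokinase promoter and grows in 40 µg/ml kanamycin; loss of luminescence reflects streptokinase promoter inhibition or plain growth inhibition; 0% = median of DMSO wells and 100% = positive control at its reference dose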
An asterisk follows results filed as active; ? = inconclusive; . = not tested or not shown.

SMILES	Calb FLC	PfHsp90 yeast 2	tim23-1 inh	tim10-1 inh	TIM10 inh	SKKanGAS inh
c1ccc(COC2COC3C(OCc4ccccc4)COC23)cc1 (stereo unspecified)	.	22	.	.	.	.
O=C(CSC(=S)N1CCOCC1)Nc1nc(=O)c2ccccc2s1	52*	.	7	6	-9	0
Cc1cc(O)c(/C=N/Nc2ccc(F)cc2)c(=O)o1	122*	4	5	-22	-118	7
CC(/C=C/c1ccccc1)=N\Nc1nc(C)cc(C)n1	-13	0	25	17	8	0
CC1(c2nnc(Cc3ccccc3)o2)CC(c2ccccc2[N+](=O)[O-])=NO1 (stereo unspecified)	8	108*	9	0	-13	0
COc1ccc(C(=O)NNC(=S)NC(=O)c2cc(-c3ccccc3)nc3ccccc23)cc1	-3	-12	35	36	38	107*
COc1cccc(CNC(=O)CCCCCNC(=O)N2CCn3c2nc2ccccc23)c1	6	13	3	-1	-6	-3
COc1ccc(NS(=O)(=O)c2ccc(SC)cc2)cc1	-1	-1	20	19	-7	0
Oc1ccc(CN2CCCCC2)c2cccnc12	103*	-15	-7	2	14	-7
O=C(NCc1ccncc1)c1cn(-c2ccccc2)nc1-c1cccnc1	-5	-6	-5	14	18	1
COc1cc(/C=C2\SC(=S)N(CCC(=O)Nc3ccccc3)C2=O)cc(OC)c1OC	-2	-23	28	17	12	15
CCOc1ccc(N(CC(=O)NCCSCc2ccc(Cl)cc2)S(C)(=O)=O)cc1	0	1	11	11	8	9
CCOc1cc(N2CCOCC2)c(OCC)cc1NC(=O)c1nc2nc(C)cc(C)n2n1	101*	10	13	7	8	8
CC(C)C[C@H](NC(=O)c1[nH]cnc1C(=O)Nc1ccc(Cl)cc1)C(=O)OC(C)(C)C	2	-9	25	20	11	60*
CCN(CC(=O)NC(C)(C)C)C(=O)COc1c(Cl)cc(Cl)c2ccc(C)nc12	2	-33	30	22	19	87*
O=[N+]([O-])c1ccc(Cl)c(/C=N/n2c(COc3ccccc3)n[nH]c2=S)c1	?	-19	10	30	11	1
CNC(=O)c1c(NC(=O)CCS(=O)(=O)c2ccc(F)cc2)sc(C)c1C	8	29	7	7	9	12
O=C(Nc1nc2ccccc2n1CCOc1ccc(Cl)cc1)c1ccco1	4	-8	17	34	24	90*
Cc1cc([N+](=O)[O-])ccc1NC(=O)c1csc(C)c1C	-24	-12	10	-3	10	9
C/C(=N\NC(=O)c1ccc(Cl)c(Cl)c1)c1ccc(Br)s1	-7	-6	-10	10	6	88*
N#Cc1c(-c2ccccc2)nc(SCc2ccc(Cl)cc2)[nH]c1=O	29	-9	16	23	11	61*
C=C(C)COc1ccc(-c2[nH]ncc2-c2ccc(OC)cc2)c(O)c1	0	22	29	1	1	75*
O=C1NC2(CCC3(CC2)OCCO3)NN1c1ccccc1	120*	-2	30	23	-4	5
Cc1ccc2c(c1)NC(=O)[C@@]1(C)[C@@H](c3ccccc3)[C@H]3COc4ccccc4[C@@H]3N1C2=O	.	19	-1	25	-3	.
Clc1ccccc1Cn1nnc2ccccc21	-11	7	12	-4	-3	2
SMILES	Calb FLC	PfHsp90 yeast 2	tim23-1 inh	tim10-1 inh	TIM10 inh	SKKanGAS inh
NC(=S)N=Nc1c(O)n(Cc2ccc(Br)cc2)c2ccccc12	-1	20	-13	7	-7	61*
CC(NC(=O)CCC(=O)c1ccccc1)c1ccc(F)cc1 (stereo unspecified)	-4	.	-1	7	8	-5
Oc1c(N=NC(=S)Nc2ccccc2F)c2ccccc2n1Cc1cccc(Cl)c1	10	-23	8	20	11	52*
COc1ccccc1CNS(=O)(=O)c1ccc(Cl)s1	2	-19	20	11	12	-1
O=C(Nc1ccc(Oc2ccc(NC(=O)c3ccco3)c(NC(=O)c3ccco3)c2)cc1)c1ccco1	-2	.	41	26	39	42
COc1cc(OC)c(-c2nnc3n(CCc4ccccc4)c(=O)c4ccccc4n23)cc1OC	20	.	0	-2	12	5
OCc1ccc(O)c2ncccc12	107*	12	-7	-15	-1	5
COC(=O)C1CCN(C(=O)CN(C)Cc2ccc(C(C)(C)C)cc2)CC1	80*	9	1	-4	-4	-1
Cc1c(Cl)c(C(F)F)nn1CC(=O)NC1C(=O)N2C(C(=O)O)=C(CSc3nnnn3C)CSC12 (stereo unspecified)	28	-10	.	.	.	119*
Cc1cccc2c(SCC(N)=O)nc(-c3ccccc3)nc12	4	-6	16	15	6	-4
S=c1[nH]nc(C2CCCCC2)n1/N=C/c1c(Cl)cccc1Cl	-20	-20	19	22	32	52*
CCn1c(/C=C/c2ccccc2)nc2ccccc21	32	13	38	32	11	1
O=C(NCc1ccccc1)c1cc2ccccc2oc1=O	0	-4	9	-1	5	-2
CCCCC1CCC(c2nc(-c3ccccn3)no2)CC1 (stereo unspecified)	-8	.	28	36	30	61*
Cc1cccc(N2CCN(C(=O)C34CC5CC(CC(C5)C3)C4)CC2)c1C	1	-14	9	28	31	83*
CCC(=O)/C=C1/Sc2ccccc2N1CC	-17	-8	26	5	-12	-4
CCC(CC)c1nnc(NC(=O)c2ccc3ccccc3n2)s1	13	-6	33	33	33	79*
CCOc1ccc(N(C)S(=O)(=O)c2ccc(C)c(C(=O)N3CCN(Cc4ccc5c(c4)OCO5)CC3)c2)cc1	.	.	15	2	2	.
O=[N+]([O-])c1ccc(Nc2nccc(Cl)n2)cc1	0	.	34	27	23	0
O=C(/C=C/c1ccc(F)cc1)N1CCN(c2ccccn2)CC1	87*	4	10	13	2	-27
CCC1=NN2C(=N)/C(=C\c3cccn3-c3c(C)cccc3C)C(=O)N=C2S1	3	-66	40	33	38	44
O=C(Nc1nc2ccccc2n1CCOc1ccccc1)c1ccco1	10	-17	21	19	25	77*
